Measured values from PubChem BioAssay (Tox21).
Where “and” joins values, the source holds several entries; their conditions need not be identical. Equal values may be shown once. Inconclusive results are not listed. Entries that show only a call come without a potency. Calls of active or inactive are those of the source. Calls follow the shape of the dose curve; as a rule, active = well fitted curve in the direction sought with a large enough effect in the repeat runs; inconclusive = weak or mixed curves; inactive = no such curve, though single readings can be large; an effect the other way counts as inactive or inconclusive.

Test: qHTS assay to identify small molecule agonists of the RXR signaling pathway - cell viability counter screen (AID 1159529); also: nearly all actives have a fitted effect of over 50% in size
Conditions: RXR-alpha-bla HEK293T viability, CellTiter-Glo, 16 h; series mostly up to 76.8 µM
Method in brief: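 Luminescence from CellTiter-Glo (30 min, RT) measured viability in the same wells as the beta-lactamase reporter readout. Cells: GeneBLAzer RXR-alpha HEK 293T, 2% charcoal-stripped FBS. Compound exposure 16 hr, 37 C.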
Potency is read from the fitted curve at half-maximal effect.

Structure (SMILES) | Potency
COP(=S)(OC)Oc1nc(Cl)c(Cl)cc1Cl | inactive
C[C@]12CC[C@H]3[C@@H](CCC4=CC(=O)CC[C@@H]43)[C@@H]1CC[C@@H]2OC(=O)CCc1ccco1 | 23.9 µM (active)
O=[N+]([O-])c1ccccc1-c1ccccc1 | inactive
Nc1ccccc1-c1ccccc1 | 21.7 µM (active)
O=[N+]([O-])c1cccc2cccc([N+](=O)[O-])c12 | inactive
CN/C(=N\[N+](=O)[O-])NCc1cnc(Cl)s1 | inactive
CCN(CC)CCc1c[nH]c2ccccc12 | inactive
ClC1(Cl)C2(Cl)C3(Cl)C4(Cl)C(Cl)(Cl)C5(Cl)C3(Cl)C1(Cl)C5(Cl)C24Cl (stereo not drawn) | inactive
ClC(Cl)C(Cl)(Cl)Cl | inactive
BrCCCBr | inactive
O=C(N[C@H]1N=C(c2ccccc2F)c2cccc3c2N(CC3)C1=O)c1cc2ccccc2[nH]1 | inactive
O=S1OCC2C(CO1)C1(Cl)C(Cl)=C(Cl)C2(Cl)C1(Cl)Cl (stereo not drawn) | 48.9 µM (active)
Cc1ccn2nc(S(=O)(=O)Nc3c(F)cccc3F)nc2n1 | inactive
CSSC | inactive
CN(C)CCc1c[nH]c2ccccc12 | inactive
Oc1cccc(Cl)c1Cl | 49.2 µM (active)
C[C@H]1[C@H](c2ccc(Cl)cc2)SC(=O)N1C(=O)NC1CCCCC1 | inactive
CC(C)=CCN1CC[C@@]2(C)c3cc(O)ccc3C[C@@H]1[C@@H]2C | inactive
CC(Cl)CCl (stereo not drawn) | inactive
CN | inactive

Structure (SMILES) | Potency
CC(Cc1ccccc1)N(C)Cc1ccco1 (stereo not drawn) | inactive
O=[N+]([O-])c1ccc(Cl)c(Cl)c1Cl | inactive
Brc1cccc(-c2ccccc2)c1 | inactive
Cc1cccc(Cc2cnc[nH]2)c1C | inactive
NC(=O)C(Cl)Cl | inactive
O=C(O)CCCCCCNC1c2ccccc2CCc2ccccc21 | inactive
CN1C2CCC(C)(C)C1CC(OC(=O)C(O)(c1cccs1)c1cccs1)C2 (stereo not drawn) | inactive
Oc1cc(Cl)cc(Cl)c1 | inactive
Oc1cc(Cl)c(Cl)c(Cl)c1Cl | inactive
CC(=O)[O][Pb]([c]1ccccc1)([c]1ccccc1)[c]1ccccc1 | 2.45 µM (active)
O=[N+]([O-])C(Br)Br | inactive
CCCCCCCCCCCCCCn1cc[n+](C)c1 | 19.5 µM (active)
ClCBr | inactive
[O]=[Cr][O][Cr]=[O] | inactive
COP(=O)(OC)Oc1ccc([N+](=O)[O-])cc1 | inactive
O=[N+]([O-])c1ccc(CCl)cc1 | inactive
CCOC(=O)CCN(SN(C)C(=O)Oc1cccc2c1OC(C)(C)C2)C(C)C | inactive
O=C(Cl)c1ccccc1F | inactive
CN(C)C(=S)SSC(=S)N(C)C | 272 nM (active) and 692 nM (active) and 268 nM (active)

Test: qHTS assay to identify small molecule antagonists of the retinoid acid receptor (RAR) signaling pathway - cell viability counter screen (AID 1159551); also: nearly all actives have a fitted effect of over 35% in size
Conditions: C3RL4 cells viability, ATP luminescence (CellTiter-Glo), 6 h; series mostly up to 92.4 µM
Method in brief: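 Retinol-stimulated (1 uM final) C3RL4 cells, compound 6 h, 37 C; readout CellTiter-Glo luminescence (ATP) after 30 min RT incubation.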

Structure (SMILES) | Potency
COP(=S)(OC)Oc1nc(Cl)c(Cl)cc1Cl | inactive
C[C@]12CC[C@H]3[C@@H](CCC4=CC(=O)CC[C@@H]43)[C@@H]1CC[C@@H]2OC(=O)CCc1ccco1 | inactive
O=[N+]([O-])c1ccccc1-c1ccccc1 | inactive
Nc1ccccc1-c1ccccc1 | inactive
O=[N+]([O-])c1cccc2cccc([N+](=O)[O-])c12 | inactive
CN/C(=N\[N+](=O)[O-])NCc1cnc(Cl)s1 | inactive
CCN(CC)CCc1c[nH]c2ccccc12 | inactive
ClC1(Cl)C2(Cl)C3(Cl)C4(Cl)C(Cl)(Cl)C5(Cl)C3(Cl)C1(Cl)C5(Cl)C24Cl (stereo not drawn) | inactive
ClC(Cl)C(Cl)(Cl)Cl | inactive
BrCCCBr | inactive
O=C(N[C@H]1N=C(c2ccccc2F)c2cccc3c2N(CC3)C1=O)c1cc2ccccc2[nH]1 | inactive
O=S1OCC2C(CO1)C1(Cl)C(Cl)=C(Cl)C2(Cl)C1(Cl)Cl (stereo not drawn) | 54.5 µM (active)
Cc1ccn2nc(S(=O)(=O)Nc3c(F)cccc3F)nc2n1 | inactive
CSSC | inactive
CN(C)CCc1c[nH]c2ccccc12 | inactive
Oc1cccc(Cl)c1Cl | inactive
C[C@H]1[C@H](c2ccc(Cl)cc2)SC(=O)N1C(=O)NC1CCCCC1 | inactive
CC(C)=CCN1CC[C@@]2(C)c3cc(O)ccc3C[C@@H]1[C@@H]2C | inactive
CC(Cl)CCl (stereo not drawn) | inactive
CN | inactive

Structure (SMILES) | Potency
CC(Cc1ccccc1)N(C)Cc1ccco1 (stereo not drawn) | inactive
O=[N+]([O-])c1ccc(Cl)c(Cl)c1Cl | inactive
Brc1cccc(-c2ccccc2)c1 | inactive
Cc1cccc(Cc2cnc[nH]2)c1C | inactive
NC(=O)C(Cl)Cl | inactive
O=C(O)CCCCCCNC1c2ccccc2CCc2ccccc21 | inactive
CN1C2CCC(C)(C)C1CC(OC(=O)C(O)(c1cccs1)c1cccs1)C2 (stereo not drawn) | inactive
Oc1cc(Cl)cc(Cl)c1 | inactive
Oc1cc(Cl)c(Cl)c(Cl)c1Cl | inactive
CC(=O)[O][Pb]([c]1ccccc1)([c]1ccccc1)[c]1ccccc1 | 9.69 µM (active)
O=[N+]([O-])C(Br)Br | inactive
CCCCCCCCCCCCCCn1cc[n+](C)c1 | 54.6 µM (active) and 60.4 µM (active)
ClCBr | inactive
[O]=[Cr][O][Cr]=[O] | inactive
COP(=O)(OC)Oc1ccc([N+](=O)[O-])cc1 | inactive
O=[N+]([O-])c1ccc(CCl)cc1 | inactive
CCOC(=O)CCN(SN(C)C(=O)Oc1cccc2c1OC(C)(C)C2)C(C)C | inactive
O=C(Cl)c1ccccc1F | inactive
CN(C)C(=S)SSC(=S)N(C)C | 67.6 µM (active)
